Unmarked numbers belong to inactive results.

This assay relates to Vero E6 infected with SARS-CoV-2. The experiment in a line: inhibition of SARS-CoV-2 cytopathic effect; higher = more antiviral protection, active = above 15. The note with it: 48 h.

As for `CN(C/C=C/C#CC(C)(C)C)Cc1cccc2ccccc12` [terbinafine], the “inhibition of SARS-CoV-2 cytopathic effect” value (from here on “inhibition”) (1 nM) was 5.77%; the “inhibition” value (8.33 nM) was 2.3%; the “inhibition” value (100 nM) is 8.59%; the “inhibition” value (833.33 nM) is 6.27%; the “inhibition” value (10000 nM) is 8.15%.
On the same counts, the results for `C[C@H](Nc1ncnc2nc[nH]c12)c1cc2cccc(Cl)c2c(=O)n1-c1ccccc1` [duvelisib] are -1.06%, -0.83%, -1.82%, 0.25% and -3.79%.
As for `COc1ccc(CCN2CCN(CCCc3ccccc3)CC2)cc1OC` [cutamesine], the “inhibition” value is 1.71% (1 nM); 0.69% (8.33 nM); 3.33% (100 nM); 2.23% (833.33 nM); -5.76% (10000 nM).
As for `CCOc1nc2cccc(C(=O)O)c2n1Cc1ccc(-c2ccccc2-c2nnn[nH]2)cc1` [candesartan], the “inhibition” value is, setting by setting: (1 nM) -1.63%; (8.33 nM) -2.91%; (100 nM) -3.25%; (833.33 nM) -3.84%; (10000 nM) -1.38%.
On the same counts, the results for `C[C@H]1CCC/C=C/[C@@H]2C[C@H](O)C[C@H]2[C@H](O)/C=C/C(=O)O1` [brefeldin-A] are 0.16%, 2.51%, 47.2% (active), -3.55% and -4.89%.
`CC(C)c1nc(CN(C)C(=O)N[C@H](C(=O)N[C@@H](Cc2ccccc2)C[C@H](O)[C@H](Cc2ccccc2)NC(=O)OCc2cncs2)C(C)C)cs1` [Ritonavir]: the “inhibition” value by setting is: (1 nM) 0.39%; (8.33 nM) 1.47%; (100 nM) 0.46%; (833.33 nM) 1.28%; (10000 nM) -1.6%.
On the same counts, the results for `C[C@H]1[C@H](NC(=O)/C(=N\OC(C)(C)C(=O)O)c2csc(N)n2)C(=O)N1S(=O)(=O)O` [aztreonam] are 3.78%, 20% (active), 1.14%, -1.55% and 0.92%.
On the same counts, the results for `O=C(O)CCC(=O)Nc1ccc(S(=O)(=O)Nc2nccs2)cc1` [succinylsulfathiazole] are -0.25%, 0.46%, 0.51%, 0.85% and -0.56%.
On the same counts, the results for `Cc1cc(Cn2nnc3c(-c4ccco4)nc(N)nc32)ccc1N` [vipadenant] are 3.17%, 2.89%, 2.73%, -0.18% and 0.65%.
`CC(C)(CO)[C@@H](O)C(=O)NCCC(=O)O` [pantothenic-acid]: the “inhibition” value is, setting by setting: (1 nM) 0.14%; (8.33 nM) -0.18%; (100 nM) 0.03%; (833.33 nM) -0.87%; (10000 nM) 2.81%.
On the same counts, the results for `c1cc2c(cc1C1CCCCC1)c1c3n2CCNC3CCC1` (stereo not given) [tetrindole] are 1.68%, 1.55%, -2.86%, -1.8% and 20.8% (active).
With `CCCC(=O)C1(c2ccccc2)CCN(C(=O)[C@@H](Cc2ccc(OC)cc2)NC(=O)[C@@H](N)Cc2cncn2C)CC1`, the “inhibition” value was 0.65% (1 nM); -1.21% (8.33 nM); 0.17% (100 nM); -1.38% (833.33 nM); 0.37% (10000 nM).
As to `O=C(O)CCn1c2c(c3ccccc31)C[C@H](NS(=O)(=O)c1ccc(F)cc1)CC2` [ramatroban], the “inhibition” value reads like this: (1 nM) -0.49%; (8.33 nM) 0.09%; (100 nM) 0.01%; (833.33 nM) 0.06%; (10000 nM) 2.02%.
On the same counts, the results for `O=C1NC(O)CCN1[C@@H]1O[C@H](CO)[C@@H](O)[C@H]1O` (stereo not given in full) [tetrahydrouridine] are 2.54%, 1.19%, 0.47%, -0.67% and -0.83%.
On the same counts, the results for `CCCCCCCC/C=C/C(=O)O` [trans-2-undecenoic-acid] are 0.16%, -0.12%, 1.42%, 1.97% and 1.5%.
With `O=C(NC1CCN(CCCCC2(C(=O)NCC(F)(F)F)c3ccccc3-c3ccccc32)CC1)c1ccccc1-c1ccc(C(F)(F)F)cc1` [lomitapide], the “inhibition” value is 0.13% (1 nM); -1.36% (8.33 nM); 0.35% (100 nM); -1.45% (833.33 nM); 20.9% (active) (10000 nM).
With `Cc1ccc(-c2ccc(C)cn2)nc1` [abametapir], the “inhibition” value (1 nM) is -4.6%; the “inhibition” value (8.33 nM) is 1.76%; the “inhibition” value (100 nM) is -1.42%; the “inhibition” value (833.33 nM) is -3.2%; the “inhibition” value (10000 nM) is -1.76%.
On the same counts, the results for `CCC1(c2ccc(N)cc2)CCC(=O)NC1=O` (stereo not given) [aminoglutethimide] are -0.9%, 2.8%, 3.28%, 2.95% and 2.93%.

The record behind these values is the supplement of paper PMC13380429.
